# Experimental data from PubChem BioAssay (Tox21).
# “And” between values parts separate entries of the source, which are not always exact repeats. Identical values can stand only once. Records with an inconclusive call do not appear. A call without a number means that no potency is given here. Where a structure was tested more than once in an assay, its records may differ in their call. The source made the active and inactive calls. Unless noted, calls follow the shape of the dose curve; as a rule, active = well fitted curve in the direction sought with a large enough effect in the repeat runs; inconclusive = weak or mixed curves; inactive = no such curve, though single readings can be large; an effect the other way counts as inactive or inconclusive.
# Legend:
# [1] = qHTS assay to identify small molecule agonists of the peroxisome proliferator-activated receptor delta (PPARd) signaling pathway - cell viability counter screen (AID 743211); also: nearly all actives have a fitted effect of over 55% in size; also: potency is read from the fitted curve at half-maximal effect
# In short: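 Following 5 h plating at 37 C and 5% CO2, PPARd UAS-bla HEK293H cells took up test compounds for 17 h. Viability was quantified by luminescence 30 min after CellTiter-Glo addition at room temperature.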
# [2] = qHTS assay to identify small molecule antagonists of the peroxisome proliferator-activated receptor delta (PPARd) signaling pathway - cell viability counter screen (AID 743213); also: nearly all actives have a fitted effect of over 50% in size; also: potency is read from the fitted curve at half-maximal effect
# In short: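 Viability counter-screen, qHTS format: PPARd-bla HEK293H, L165041 300 nM final, 17 h compound exposure at 37 C, CellTiter-Glo luminescence after 30 min RT.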
# [3] = target: Peroxisome proliferator-activated receptor delta (Homo sapiens) (UniProt Q03181); test: qHTS assay to identify small molecule antagonists of the peroxisome proliferator-activated receptor delta (PPARd) signaling pathway (AID 743215; active = well fitted inhibition curve with a large enough effect in the signal ratio in the repeat runs, not every such curve was filed as active; the % refers to the signal ratio;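 also: cells stimulated with agonist L165041 at 300 nM final during compound exposure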; also: potency is read from the fitted curve at half-maximal effect)
# In short: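 PPARd-bla HEK293H cells (UAS-bla reporter) preincubated 5 h, then given compound plus 300 nM final L165041 agonist for 17 h at 37 C. Beta-lactamase activity read by LiveBLAzer B/G FRET substrate fluorescence after 2 h at room temperature.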
# [4] = qHTS assay to identify small molecule agonists of the farnesoid-X-receptor (FXR) signaling pathway - cell viability counter screen (AID 743218); also: nearly all actives have a fitted effect of over 45% in size; also: potency is read from the fitted curve at half-maximal effect
# In short: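 FXR-UAS-bla HEK 293T cells exposed to compounds for 16 h at 37C. Cytotoxicity read in the same wells by CellTiter-Glo luminescence after 30 min at room temperature, following the beta-lactamase FRET read.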
# [5] = qHTS assay to identify small molecule agonists of the vitamin D receptor (VDR) signaling pathway - cell viability counter screen (AID 743224); also: nearly all actives have a fitted effect of over 50% in size; also: potency is read from the fitted curve at half-maximal effect
# In short: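 VDR-bla cells, 4 h after plating, exposed to compounds for 16 h at 37C; viability then read in the same wells as CellTiter-Glo luminescence after 30 min at room temperature, following the bla FRET read.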
# [6] = qHTS assay to identify small molecule antagonists of the vitamin D receptor (VDR) signaling pathway - cell viability counter screen (AID 743225); also: nearly all actives have a fitted effect of over 50% in size; also: potency is read from the fitted curve at half-maximal effect
# In short: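 In this counter screen, VDR-bla HEK 293T cells receive test compound plus 3 nM final calcitriol for 16 h at 37C. Room-temperature steps of 2 h with the beta-lactamase substrate, then 30 min with CellTiter-Glo, precede the luminescence read.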
# [7] = qHTS assay to identify small molecule agonists of the endoplasmic reticulum stress response signaling pathway (AID 1159516; active = well fitted activation curve with a large enough effect in the signal ratio in the repeat runs, not every such curve was filed as active; the % refers to the signal ratio)
# In short: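 CellSensor ESRE-bla HeLa cells, 1,500 per well, plated overnight, then exposed to compounds for 5 hr at 37 C. Beta-lactamase reporter read with LiveBLAzer B/G FRET substrate after 2 hr at room temperature, 405 nm excitation, 460 and 530 nm emission.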
# [8] = qHTS assay to identify small molecule agonists of the endoplasmic reticulum stress response signaling pathway - cell viability counter screen (AID 1159517; calls by dose curve; also: nearly all actives have a fitted effect of over 50% in size; also: potency is read from the fitted curve at half-maximal effect)
# In short: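 Counter-screen wells were identical to the reporter wells. Cells were plated at 1,500 per well and dosed for 5 hr, then read for luminescence 30 min after CellTiter-Glo addition.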
# [9] = qHTS assay to identify small molecule antagonists of the retinoid-related orphan receptor gamma (ROR-gamma) signaling pathway - cell viability counter screen (AID 1159520); also: nearly all actives have a fitted effect of over 50% in size; also: potency is read from the fitted curve at half-maximal effect
# In short: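 Tet-on ROR gamma CHO cells were given compounds for 2 hr, then doxycycline hyclate at 1 uM final, and incubated 16 hr at 37 C. Viability was measured as ATP content by CellTiter-Glo luminescence.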
# [10] = target: Nuclear receptor ROR-gamma (Homo sapiens) (UniProt P51449); test: qHTS assay to identify small molecule antagonists of the retinoid-related orphan receptor gamma (ROR-gamma) signaling pathway (AID 1159521; also: nearly all actives have a fitted effect of over 50% in size; also: potency is read from the fitted curve at half-maximal effect)
# In short: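 Screening format: cell-based luciferase reporter in CHO cells with doxycycline-inducible RORγ. Compound pre-exposure lasts 2 h, doxycycline is 1 uM final, induction runs 16 h at 37 C, and ONE-Glo luminescence is read.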
# [11] = qHTS assay to identify small molecule agonists of the AP-1 signaling pathway - cell viability counter screen (AID 1159525; calls by dose curve; also: nearly all actives have a fitted effect of over 55% in size; also: potency is read from the fitted curve at half-maximal effect)
# In short: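 AP-1-bla ME-180 cells in Opti-MEM with 0.5% dialyzed FBS, compound exposure 5 h at 37 C in 15-point titration. Viability read in the same wells as ATP content by CellTiter-Glo luminescence, normalised to tetra-n-octylammonium bromide and DMSO controls.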
# [12] = target: Bile acid receptor (Homo sapiens) (UniProt Q96RI1); test: qHTS assay to identify small molecule agonists of the farnesoid-X-receptor (FXR) signaling pathway (AID 743220; active = well fitted activation curve with a large enough effect in the signal ratio in the repeat runs, not every such curve was filed as active; the % refers to the signal ratio)
# In short: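 Beta-lactamase reporter under UAS control in GeneBLAzer FXR HEK 293T cells (5000/well) measured with LiveBLAzer FRET substrate after 2 h at room temperature. Compound exposure lasted 16 h at 37C.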
# [13] = qHTS assay to identify small molecule antagonists of the farnesoid-X-receptor (FXR) signaling pathway - cell viability counter screen (AID 743221; active = well fitted cell-killing curve with a large enough effect in the repeat runs, not every such curve was filed as active; also: nearly all actives have a fitted effect of over 50% in size; also: potency is read from the fitted curve at half-maximal effect)
# In short: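 Compound effects on cell number were measured as CellTiter-Glo luminescence in HEK 293T cells expressing FXR-UAS-bla, after 16 h at 37 C with 50 uM CDCA (final).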
# [14] = qHTS assay to identify small molecule agonists of the AP-1 signaling pathway (AID 1159526; calls by dose curve)
# [15] = target: Peroxisome proliferator-activated receptor delta (Homo sapiens) (UniProt Q03181); test: qHTS assay to identify small molecule agonists of the peroxisome proliferator-activated receptor delta (PPARd) signaling pathway (AID 743212; calls by dose curve)
# In short: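 Quantitative high-throughput agonist screen in a HEK293H beta-lactamase reporter line under UAS control. Compounds in DMSO, at 37 C. Fluorescence read after 2 h with FRET substrate at room temperature.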
# [16] = target: Vitamin D3 receptor (Homo sapiens) (UniProt P11473); test: qHTS assay to identify small molecule agonists of the vitamin D receptor (VDR) signaling pathway (AID 743222; calls by dose curve)
# In short: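 VDR-bla cells plated 4 h at 37 C, then exposed to compounds for 16 h at 37 C. Beta-lactamase reporter activity measured by fluorescence after 2 h room-temperature loading with LiveBLAzer B/G FRET substrate.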
# [17] = target: Retinoic acid receptor RXR-alpha (Homo sapiens) (UniProt P19793); test: qHTS assay to identify small molecule agonists of the RXR signaling pathway (AID 1159527; calls by dose curve; also: nearly all actives have a fitted effect of over 35% in size)
# In short: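 Fluorescence ratio readout (460 vs 530 nm) from GeneBLAzer RXR-alpha HEK 293T cells after 16 hr compound treatment; cells seeded 5 hr beforehand in low-serum, charcoal-stripped medium.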
# [18] = target: Vitamin D3 receptor (Homo sapiens) (UniProt P11473); test: qHTS assay to identify small molecule antagonists of the vitamin D receptor (VDR) signaling pathway (AID 743223; active = well fitted inhibition curve with a large enough effect in the signal ratio in the repeat runs, not every such curve was filed as active; the % refers to the signal ratio)
# In short: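 Beta-lactamase activity in VDR-bla cells is measured by FRET substrate fluorescence (2 h, room temperature) after cells spend 16 h at 37C with test compound and 3 nM final 1alpha,25-dihydroxyvitamin D3.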
# [19] = target: Bile acid receptor (Homo sapiens) (UniProt Q96RI1); test: qHTS assay to identify small molecule antagonists of the farnesoid-X-receptor (FXR) signaling pathway (AID 743217; active = well fitted inhibition curve with a large enough effect in the signal ratio in the repeat runs, not every such curve was filed as active; the % refers to the signal ratio)
# In short: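 FXR-UAS-bla HEK 293T cells (beta-lactamase reporter) given compound plus chenodeoxycholic acid (50 uM final), 16 h at 37C. LiveBLAzer B/G FRET substrate added for 2 h at room temperature; fluorescence read.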
# Sequence of Peroxisome proliferator-activated receptor delta (Homo sapiens) (Q03181 whole entry, looked up): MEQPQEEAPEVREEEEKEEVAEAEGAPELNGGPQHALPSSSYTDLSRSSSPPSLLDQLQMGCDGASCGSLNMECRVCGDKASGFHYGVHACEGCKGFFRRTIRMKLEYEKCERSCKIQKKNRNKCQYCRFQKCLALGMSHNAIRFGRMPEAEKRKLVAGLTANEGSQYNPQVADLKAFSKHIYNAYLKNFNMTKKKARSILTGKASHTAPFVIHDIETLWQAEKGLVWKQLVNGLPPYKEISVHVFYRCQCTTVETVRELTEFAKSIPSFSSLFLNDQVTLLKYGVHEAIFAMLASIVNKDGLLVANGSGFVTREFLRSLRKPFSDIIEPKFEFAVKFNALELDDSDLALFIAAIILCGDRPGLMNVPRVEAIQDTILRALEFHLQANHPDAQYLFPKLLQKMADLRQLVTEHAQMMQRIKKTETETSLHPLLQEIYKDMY
# Sequence of Bile acid receptor (Homo sapiens) (Q96RI1 whole entry, looked up): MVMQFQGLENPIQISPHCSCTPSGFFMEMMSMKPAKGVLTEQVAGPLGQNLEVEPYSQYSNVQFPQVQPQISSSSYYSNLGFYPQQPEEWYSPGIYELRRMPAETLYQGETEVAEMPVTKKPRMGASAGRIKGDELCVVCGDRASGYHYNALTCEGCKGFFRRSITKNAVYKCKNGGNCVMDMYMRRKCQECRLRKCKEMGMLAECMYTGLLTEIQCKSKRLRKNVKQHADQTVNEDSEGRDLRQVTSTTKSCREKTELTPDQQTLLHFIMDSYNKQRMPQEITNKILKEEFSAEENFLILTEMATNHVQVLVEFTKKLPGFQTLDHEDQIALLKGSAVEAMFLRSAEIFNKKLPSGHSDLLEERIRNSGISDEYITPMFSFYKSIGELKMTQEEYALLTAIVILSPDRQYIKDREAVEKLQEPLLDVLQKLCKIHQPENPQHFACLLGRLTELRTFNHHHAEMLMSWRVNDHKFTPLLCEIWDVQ
# Sequence of Retinoic acid receptor RXR-alpha (Homo sapiens) (P19793 whole entry, looked up): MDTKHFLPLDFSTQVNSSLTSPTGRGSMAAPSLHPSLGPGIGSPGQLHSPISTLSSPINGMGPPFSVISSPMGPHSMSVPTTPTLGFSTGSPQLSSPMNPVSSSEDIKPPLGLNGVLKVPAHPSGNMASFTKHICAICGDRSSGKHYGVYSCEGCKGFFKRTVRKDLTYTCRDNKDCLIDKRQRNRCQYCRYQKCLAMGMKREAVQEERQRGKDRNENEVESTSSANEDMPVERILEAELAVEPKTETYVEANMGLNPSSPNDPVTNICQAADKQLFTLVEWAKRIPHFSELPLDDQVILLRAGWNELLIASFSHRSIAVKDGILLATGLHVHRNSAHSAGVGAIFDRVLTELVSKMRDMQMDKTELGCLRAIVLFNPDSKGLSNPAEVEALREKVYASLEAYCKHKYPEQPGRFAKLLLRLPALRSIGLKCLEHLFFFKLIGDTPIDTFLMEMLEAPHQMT
# Sequence of Vitamin D3 receptor (Homo sapiens) (P11473 whole entry, looked up): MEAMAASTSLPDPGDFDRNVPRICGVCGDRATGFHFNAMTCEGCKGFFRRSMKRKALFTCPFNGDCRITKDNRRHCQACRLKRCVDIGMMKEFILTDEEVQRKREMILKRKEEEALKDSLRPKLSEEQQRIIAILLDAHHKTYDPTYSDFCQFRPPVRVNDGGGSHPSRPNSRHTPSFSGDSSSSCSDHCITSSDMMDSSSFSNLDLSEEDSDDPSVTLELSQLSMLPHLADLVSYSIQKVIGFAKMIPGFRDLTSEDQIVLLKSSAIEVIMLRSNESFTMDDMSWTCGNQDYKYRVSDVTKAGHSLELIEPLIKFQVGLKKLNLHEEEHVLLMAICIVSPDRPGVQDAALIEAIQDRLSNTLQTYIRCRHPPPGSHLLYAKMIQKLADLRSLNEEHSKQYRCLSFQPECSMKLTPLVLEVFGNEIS
Compound,Potency [1],Potency [2],Potency [3],Potency [4],Potency [5],Potency [6],outcome [7],Potency [8],Potency [9],Potency [10],Potency [11],Potency [12],Potency [13],Potency [14],Potency [15],Potency [16],Potency [17],Potency [18],Potency [19]
CC1=CC(=O)c2ccccc2C1=O,19.5 µM (active) and 26.6 µM (active),19.5 µM (active),33.5 µM (active),24.5 µM (active),17.4 µM (active) and 11.9 µM (active),17.4 µM (active) and 21.3 µM (active),inactive,43.6 µM (active),15.4 µM (active) and 29.8 µM (active),12.2 µM (active),17.4 µM (active),,,,,,,,
Cc1c(O)cccc1C(=O)N[C@@H](CSc1ccccc1)[C@H](O)CN1C[C@H]2CCCC[C@H]2C[C@H]1C(=O)NC(C)(C)C,7.56 µM (active) and 18.8 µM (active),15.1 µM (active) and 23.7 µM (active),,6.74 µM (active) and 26.6 µM (active),15.1 µM (active) and 26.6 µM (active),,,inactive,,23.7 µM (active) and 9.44 µM (active),inactive,inactive,19 µM (active) and 26.6 µM (active),inactive,,,,,
NNCCc1ccccc1,inactive,inactive,inactive,inactive,inactive,,inactive,inactive,inactive,inactive,inactive,,inactive,inactive,inactive,inactive,inactive,,
NC12CC3CC(CC(C3)C1)C2,inactive,inactive,inactive,inactive,inactive,inactive,inactive,inactive,inactive,inactive,inactive,,inactive,inactive,inactive,inactive,inactive,,
OCCOCCN1CCN(C(c2ccccc2)c2ccc(Cl)cc2)CC1 (configuration not stated),inactive,43.1 µM (active),inactive,inactive,inactive,,inactive,inactive,inactive,47.9 µM (active) and inactive,inactive,,inactive,inactive,inactive,inactive,,inactive,
CCn1c2ccccc2c2cc(N)ccc21,inactive,inactive,inactive,inactive,inactive,,,inactive,inactive,,inactive,,inactive,inactive,inactive,,inactive,,
CCCN[C@H]1CCc2nc(N)sc2C1,inactive,inactive,,inactive,inactive,inactive,inactive,inactive,inactive,inactive,inactive,,inactive,inactive,,inactive,inactive,,
Nc1cc(Cl)c(-c2cc(Cl)c(N)cc2Cl)cc1Cl,48.9 µM (active) and 43.6 µM (active),24.5 µM (active),,43.6 µM (active) and 12.3 µM (active),49 µM (active),,,54.9 µM (active),61.1 µM (active),7.69 µM (active) and 7.7 µM (active),38.9 µM (active) and 54.9 µM (active),,38.9 µM (active),,inactive,,,,
CC(=O)CC(=O)Nc1ccc2[nH]c(=O)[nH]c2c1,inactive,inactive,inactive,inactive,inactive,inactive,inactive,inactive,inactive,inactive,inactive,inactive,inactive,inactive,inactive,,inactive,,inactive
c1ccc2n[nH]nc2c1,inactive,inactive and 38.9 µM (active),inactive,inactive,inactive and 38.9 µM (active),inactive,inactive,inactive,inactive,inactive,inactive,,inactive,inactive,inactive,,inactive,,
Cc1ccc(S(=O)(=O)Oc2ccc(N=Nc3ccc(-c4ccc(N=Nc5c(O)ccc6cc(S(=O)(=O)O)cc(S(=O)(=O)O)c56)c(C)c4)cc3C)cc2)cc1,inactive,,inactive,inactive,inactive,inactive,,inactive,inactive,,inactive,inactive,inactive,,inactive,,inactive,,inactive
CC(C)(C)NC(=O)[C@@H]1CN(Cc2cccnc2)CCN1C[C@@H](O)C[C@@H](Cc1ccccc1)C(=O)N[C@H]1c2ccccc2C[C@H]1O,inactive,inactive,,inactive,inactive,inactive,inactive,inactive,inactive,inactive,inactive,,inactive,inactive,,inactive,inactive,,
CC(COc1ccccc1)N(CCCl)Cc1ccccc1 (configuration not stated),inactive,inactive,inactive,49 µM (active) and inactive,inactive,inactive,,inactive,49.1 µM (active) and 54.5 µM (active) and 29.8 µM (active),49.1 µM (active) and inactive,inactive,,inactive,,inactive,inactive,inactive,inactive,
O=C(O)c1cccc(C(=O)O)c1,inactive,inactive,inactive,inactive,inactive,,inactive,inactive,inactive,inactive,inactive,inactive,inactive,inactive,inactive,,inactive,,inactive
CO[Si](OC)(OC)c1ccccc1,inactive,inactive,inactive,inactive,inactive,inactive,inactive,inactive,inactive,,inactive,,inactive,inactive,inactive,,inactive,,
